# Screens (PubChem)
# This is a sample that favours compounds with a hit; in the whole collection about 7.3% have one here.
# FMDV antiviral = antivirals against foot and mouth disease virus | AID 1159524 | 410,000 tested, 1.2% active | FMDV antiviral cell-based qHTS | Potency, µM (highest dose often 57.9 µM), without a hit: at the top dose activity change, negative = inhibition, most hits filed as inhibitors; calls by dose curve; tested in HEK293T cells; also: read-out not given here; potency is read from the fitted curve at half-maximal effect; nearly all actives have a fitted effect of over 45% in size
# Vaccinia mCherry = vaccinia inhibition (mCherry reporter) | Potency, µM (highest dose often 36.5 µM), for the others: top-dose activity change, negative = inhibition, hits mostly inhibitors | AID 720579 | Vaccinia virus mCherry reporter infection, fluorescence | 310,000 tested, 0.63% active; calls by dose curve; tested in A549 cells; also: potency is read from the fitted curve at half-maximal effect; nearly all actives have a fitted effect of over 35% in size
# HCV inhibitor = inhibitors of hepatitis C virus infection. Huh7.5.1 HCVcc-Cre infection, luciferase reporter, 44 h. Potency, µM (top dose mostly 41.8 µM), inactives show at the highest dose activity change, negative = inhibition, actives largely listed as inhibitors. 340,000 tested, 3.4% active. AID 651820; active = well fitted inhibition curve with a large enough effect; inconclusive = small, poorly fitted or top-dose-only effect, or another doubt; inactive = no such curve, though single readings can be large or run the other way; also: potency is read from the fitted curve at half-maximal effect
#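 Whole-lifecycle infectious HCVcc-Cre system; cells 1,000/well, compound then virus (~0.5 moi) added 4 h after plating, 44 h culture. Luciferase read 15 sec following 15 min substrate incubation, room temp.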
# HCMV antiviral = blocks human cytomegalovirus replication; HFF cells, HCMV-luciferase reporter, 72 h; stronger effect = lower value; AID 1259415; 410,000 tested, 4.5% active; activity change, negative = inhibition, % at 57.5 µM; in the data active = activity change below about -60%; inconclusive = no clear call, values can overlap the other calls; inactive = above about -39%
#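 Luciferase read-out from HCMV-luciferase-infected HFFs (MOI 1 PFU/cell) 72 h post infection at 37C; compounds added after 16 h cell attachment; activity normalized between buffer-only basal and Salinomycin (10uM) inhibitor controls.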
# Vaccinia Venus = inhibitors of vaccinia virus (Venus reporter). 330,000 tested, 0.46% active. Vaccinia virus Venus reporter expression, fluorescence. AID 720580. Potency, µM (series often up to 36.5 µM), for the others: top-dose activity change, negative = inhibition, usual class: inhibitors; calls by dose curve; tested in A549 cells; also: potency is read from the fitted curve at half-maximal effect; nearly all actives have a fitted effect of over 30% in size
# * marks the source's active call; other numbers are inactive results; i = inactive; ? = inconclusive; . = not tested or not shown; [ ] = dose if it differs, or a comment. % is scaled to controls: 0 for no effect and ±100 for the full control effect.
SMILES,FMDV antiviral,Vaccinia mCherry,HCV inhibitor,HCMV antiviral,Vaccinia Venus
Cc1ccc2c(c1)C(=O)C(=O)N2CCOc1ccccc1,13%,-16%,?,-73*,-13%
OC(CNCC(c1ccc(Cl)cc1Cl)c1c[nH]c2ccccc12)c1ccccc1 (stereo unspecified),?,?,?,-108*,?
COc1cccc(/C=N/Nc2nnc(C)n2N)c1OCc1ccccc1Cl,-19%,i,22µM*,-11,-5%
CCCCCCCC/C=C\CCCCCCCC(=O)OC[C@@H](O)COP(=O)(O)O,3%[6.7 µM],i[3.33 µM],.,.,-12%[3.33 µM]
CC(=O)Nc1c([N+](=O)[O-])cc(C)c(Cl)c1[N+](=O)[O-],-13%,?,4%,-77*,-27%
CC1COC2=C1C(=O)C(=O)c1c2ccc2c1CCCC2(C)C (stereo unspecified),-9%,-5%,.,.,9%
O=S1(=O)CCSC[C@@H](CN2CCN(c3ccccc3)CC2)N1,.,.,.,8,.
CCOC(=O)N1CCN(Cc2nc(N)nc(Nc3ccc(Oc4ccccc4)cc3)n2)CC1,32µM*,.,?,-11,?
COc1cc(/C=N/Nc2nc3c(c(=O)n(C)c(=O)n3C)n2Cc2ccccc2)ccc1OC(=O)c1ccco1,14µM*,i,?,39,-12%
CCSc1nsc(NC(=O)Nc2cccc(F)c2)n1,?,-17%,10µM*,-98*,?
COc1ccc(C=NNc2nc3ccccc3s2)cc1,-61%,?,8%,15,6%
CCOc1ccc(C(=O)Nc2cccc(-c3nc4cccnc4s3)c2C)cc1OCC,-27%,-28%,.,10,-15%
COc1ccc(N2CCN(c3ncnc4scc(-c5ccc(F)cc5)c34)CC2)cc1,28µM*,i,?,-40,-24%
COc1ccc(CN2CCN(C(=O)CCC(=O)Nc3nnc(CC(C)C)s3)CC2)cc1F,?,.,?,-65*,.
Cc1cc(C)n2nc(N)nc2n1,-16%,-16%,38%,-37,-7%
O=C(Nc1cccc([N+](=O)[O-])c1)OCc1ccc2c(c1)OCO2,.,.,.,9,.
O=C(OCc1ccccc1)N1CCOCCOCCN(C(=O)OCc2ccccc2)CCOCCOCC1,22µM*,-18%,-13%,-13,-15%
Cc1cnccn1,.,-13%,.,.,-7%
COc1ccc(-c2cn3nc(SCC(=O)Nc4cc(C)cc(C)c4)ccc3n2)cc1,41%,-18%,.,69,?
O=C(Nc1ccccc1N1CCCC1)c1ccc([N+](=O)[O-])o1,0%,.,?,-71*,.
CCOC(=O)c1[nH]c2c(c1C)C(=O)CC(c1ccc(OC)c(OC)c1)C2 (stereo unspecified),-10%,.,?,-6,-26%
COc1cc2ccccc2cc1C(=O)Nc1ccccc1Cl,-8%,.,?,66,.
CCOc1ccc(C(=O)c2cc([N+](=O)[O-])ccc2N2CCOCC2)cc1,?,?,-22%,-90*,?
CCc1cccc(NC(=O)Cn2cc(C(=O)c3ccncc3)c(=O)c3cc(C)c(C)cc32)c1,-17%,-20%,.,91,-18%
COc1ccc(C(=O)Nc2nc(C)c3cc4c(cc3n2)OCO4)cc1,25µM*,-7%,?,1,-2%
SMILES,FMDV antiviral,Vaccinia mCherry,HCV inhibitor,HCMV antiviral,Vaccinia Venus
COC(=O)c1ccc(NC(=O)CC2C(=O)N(c3cccc(OC)c3)C(=O)N2Cc2ccco2)cc1 (stereo unspecified),-3%,-3%,.,-13,-8%
C[C@]12CCCCCC3=CC(=O)C=C[C@@]31OC(=O)CC2,.,.,.,6,.
O=C1c2[nH]nc(-c3ccccc3)c2C(c2ccccc2)N1c1cccc(C(F)(F)F)c1 (stereo unspecified),?,-18%,.,-108*,?
Nc1nc(-c2ccc3c(c2)OCCO3)cs1,34%,-18%[1.46 µM],?,78,7.1µM*
O=C(COc1ccccc1F)OCc1cc(=O)n2nc(-c3cccs3)sc2n1,0%,-10%,.,27,-11%
COc1ccc(CNC(=O)c2cnc3sc(N4CCCCCC4)nn3c2=O)cc1,-7%,-9%,.,-38,-9%
Cc1ccc(OCC(=O)Nc2ccc3nn(-c4ccc(C)cc4)nc3c2)cc1,40%,-4%,.,96,9%
COC(=O)C1=C(C(=O)OC)C(C(=O)OC)C(C(=O)OC)C(C(=O)OC)(C(=O)OC)C(C(=O)OC)=C1C(=O)OC (stereo unspecified),40µM*,?,?,11,?
